Test results as given in PubChem BioAssay (EPA / NIEHS).
Activity calls are given as the source filed them. How the source made its calls: active means hit-call score of the fitted dose curve at least 0.9, where 1 is the maximum; inactive means score below 0.9.

Test: APR_HepG2_CellCycleArrest_1hr: Apredica 1-hour HepG2 Assay for Cell Cycle Arrest (AID 2282666)
Conditions: high-content imaging, actives raise or lower the signal
Experimental: APR_HepG2_1hr is a cell-based, multiplexed-readout assay that uses HepG2, a human liver cell line, with measurements taken at 1 hour after chemical dosing in a 384-well plate.APR_HepG2_CellCycleArrest_1hr is one of 10 assay component(s) measured or calculated from the APR_HepG2_1hr assay. It is designed to make measurements of cell phenotype, a form of morphology reporter, as detected with fluorescence intensity signals by HCS Fluorescent Imaging technology.Data from the assay component APR_HepG2_CellCycleArrest_1hr was analyzed into 1 assay endpoint. This assay endpoint, APR_HepG2_CellCycleArrest_1hr, was analyzed with bidirectional fitting relative to DMSO as the negative control and baseline of activity. Using a type of morphology reporter, measures of all nuclear dna for gain or loss-of-signal activity can be used to understand the signaling at the pathway-level as they relate to the gene . Furthermore, this assay endpoint can be referred to as a primary readout, because this assay has produced multiple assay endpoints where this one serves a signaling function. To generalize the intended target to other relatable targets, this assay endpoint is annotated to the cell cycle intended target family, where the subfamily is arrest.
Cells were treated with dimethyl sulfoxide (DMSO) as a solvent control at a final concentration of 0.5% v/v or with compounds in DMSO with a resulting final DMSO concentration of 0.5% v/v. Compound treatment was done at concentrations of 0.39, 0.78, 1.56, 3.12, 6.24, 12.5, 25, 50, 100, and 200 uM in duplicate on each plate. Cells were treated with compounds for 1, 24, or 72 hr. Carbonyl […] m-chloro-phenylhydrazone (CCCP) and taxol were used as positive controls for mitochondrial function and cytoskeletal stability, respectively; DMSO served as the negative control for this experiment. Cells were fixed by the direct addition of 50 uL formaldehyde in Hank's Balanced Salt Solution (HBSS) to a final concentration of 3.7%. After incubation in the fixation medium for 30 min at room temperature (293-298 K), cells were rinsed twice with HBSS and treated with cell permeabilization buffer (16 uL of 0.5% Triton X-100) for 10 min at room temperature (293-298 K) before labeling. For mitochondrial membrane potential and mitochondrial measurements, pre-fixed cells were incubated with 50 uL of MitoTracker Red CMXRos (Invitrogen) at a concentration of 250 nM for 30 min before fixation. In the remaining cases, post-fixed cells were labeled by incubation with a multiplexed mixture of primary antibodies in HBSS for 60 min at room temperature (293-298 K) to detect immunoreactivity of c-Jun (1:500), phospho-histone H3 (1:100), phospho-histone H2A.x (1:200), p53 (1:400), alpha-tubulin (1:200) and Hoechst 33342 (2 ug/mL). Cells were labeled for multiplexed imaging on two separate plates: a) Hoechst 33342, MitoTracker Red, phospho-histone H3, and alpha-tubulin, and b) Hoechst 33342, phospho-histone H2A.x, and c-Jun. A final rinse with HBSS (50 uL) was performed before analysis. The primary and secondary antibodies for the proteins were phospho-histone H3 (rabbit anti-phospho-histone H3 and FITC-donkey anti-rabbit IgG), phospho-histone H2A.x (mouse anti-phospho-histone H2A.x and FITC-donkey anti-mouse IgG), c-Jun (rabbit anti-phospho-c-Jun and Cy3-donkey anti-rabbit IgG), p53 (sheep anti-p53 and Cy5-donkey anti-sheep IgG), alpha-tubulin (mouse anti-alpha-tubulin and Cy5-donkey anti-mouse IgG). These antibodies are available as the CellCiphr HepG2 assay kit (Millipore).Digital images of each well were captured using a Cellomics ArrayScan VTI (Thermo Scientific Cellomics) (0.8 NA objective, 0.63x optical coupler, and XF-93 filter set) at 20x magnification. The images were acquired using the autofocus feature of the ArrayScan instrument, which entails the following steps. First, the camera focuses on channel 1 (Hoechst 33342), where nuclei are identified. Second, a Z offset of 1 um is used for capturing mitochondria (MitoTracker Red). […]

Structure (SMILES) | outcome | AC50
N#CN | inactive | –
CCCN(CCC)c1c([N+](=O)[O-])cc(C(F)(F)F)cc1[N+](=O)[O-] | inactive | –
COC(=O)c1ccccc1CS(=O)(=O)NC(=O)Nc1nc(OC)cc(OC)n1 | inactive | –
CCc1ccc(C(=O)NN(C(=O)c2cc(C)cc(C)c2)C(C)(C)C)cc1 | inactive | –
COc1nn(CSP(=S)(OC)OC)c(=O)s1 | inactive | –
CCOc1nc(NC)nc(NC(=O)NS(=O)(=O)c2ccccc2C(=O)OC)n1 | inactive | –
[2H]C1([2H])[n+]2ccccc2-c2cccc[n+]2C1([2H])[2H] | inactive | –
COP(=S)(OC)Oc1ccc([N+](=O)[O-])cc1 | inactive | –
COP(=O)(OC)OC=C(Cl)Cl | inactive | –
CCCN(CCOc1c(Cl)cc(Cl)cc1Cl)C(=O)n1ccnc1 | inactive | –
C#CCN1C(=O)COc2cc(F)c(N3C(=O)C4=C(CCCC4)C3=O)cc21 | inactive | –
CN1CSC(=S)N(C)C1 | inactive | –
CCS(=O)(=O)c1cccnc1S(=O)(=O)NC(=O)Nc1nc(OC)cc(OC)n1 | inactive | –
CC1(c2ccc(Oc3ccccc3)cc2)OC(=O)N(Nc2ccccc2)C1=O (stereo not given) | inactive | –
CC(C)(C)C(O)C(Oc1ccc(Cl)cc1)n1cncn1 (stereo not given) | inactive | –
OCCOc1ccccc1 | inactive | –
CC(C)OC(=O)Nc1cccc(Cl)c1 | inactive | –
CNC(=O)CSP(=S)(OC)OC | inactive | –
CC[C@H](C)[C@H]1O[C@]2(C=C[C@@H]1C)C[C@@H]1C[C@@H](C/C=C(\C)[C@@H](O[C@H]3C[C@H](OC)[C@@H](O[C@H]4C[C@H](OC)[C@@H](O)[C@H](C)O4)[C@H](C)O3)[C@@H](C)/C=C/C=C3\CO[C@@H]4[C@H](O)C(C)=C[C@@H](C(=O)O1)[C@]34O)O2 (tested in a mixture with another compound) | inactive | –
CC(C)(C)C(O)/C(=C\c1ccc(Cl)cc1Cl)n1cncn1 (stereo not given) | inactive | –

Structure (SMILES) | outcome | AC50
O=[N+]([O-])c1c(Cl)c(Cl)c(Cl)c(Cl)c1Cl | inactive | –
CCC(C)(NC(=O)c1cc(Cl)c(C)c(Cl)c1)C(=O)CCl (stereo not given) | inactive | –
O=C(Nc1ccccc1)Nc1cnns1 | inactive | –
O=S(=O)(O)C(F)(F)C(F)(F)C(F)(F)C(F)(F)C(F)(F)C(F)(F)C(F)(F)C(F)(F)F | inactive | –
CNC(=O)Oc1cccc(N=CN(C)C)c1 | inactive | –
O=C(O)C(F)(F)C(F)(F)C(F)(F)C(F)(F)C(F)(F)C(F)(F)C(F)(F)F | inactive | –
COP(=S)(OC)Oc1ccc(SC)c(C)c1 | inactive | –
COc1cc(OC)nc(NC(=O)NS(=O)(=O)c2cc(NC=O)ccc2C(=O)N(C)C)n1 | inactive | –
COC(=O)c1ccccc1S(=O)(=O)NC(=O)Nc1nc(C)nc(OC)n1 | inactive | –
O=S1OCC2C(CO1)C1(Cl)C(Cl)=C(Cl)C2(Cl)C1(Cl)Cl (stereo not given) | inactive | –
Oc1ccc(Cl)cc1Cc1ccccc1 | – | 114 µM (active)
O=C(O)CCCOc1ccc(Cl)cc1Cl | inactive | –
CCOC1Oc2ccc(OS(C)(=O)=O)cc2C1(C)C (stereo not given) | inactive | –
O=C(O)COc1ccc(Cl)cc1Cl | inactive | –
CC1(C)C(C=C(Cl)Cl)C1C(=O)OC(C#N)c1ccc(F)c(Oc2ccccc2)c1 (stereo not given) | inactive | –
C[C@H]1[C@H](c2ccc(Cl)cc2)SC(=O)N1C(=O)NC1CCCCC1 | inactive | –
Oc1cc(Cl)ccc1Oc1ccc(Cl)cc1Cl | – | 118 µM (active)
CNC(=O)/C=C(\C)OP(=O)(OC)OC | inactive | –
O=C1c2ccccc2C(=O)N1SC(Cl)(Cl)Cl | inactive | –
CCC(C)Nc1c([N+](=O)[O-])cc(C(C)(C)C)cc1[N+](=O)[O-] (stereo not given) | inactive | –
